Luciferase inh – qHTS Assay for Inhibitors of Firefly Luciferase | Luciferin 4-monooxygenase (Photinus pyralis), P08659 | purified firefly luciferase, luminescence, 8 min | Potency, µM (titrated, usually from 57.1 µM), usual class: inhibitors | 72,000 tested, 2.2% active | AID 411, 2009; note: nearly all actives have a fitted effect of over 40% in size
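Here, luciferase activity is measured as luminescence following an 8 min room-temperature reaction at 10 uM ATP, pH 7.2. Every library sample is titrated.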
p53ts 32C kill – qHTS Screen for Compounds that Selectively Target Cancer Cells with p53 Mutations: Cytotoxicity of p53ts Cells at the Permissive Temperature; 130,000 tested, 0.93% active; Potency, µM (top dose mostly 46.1 µM), usual class: cytotoxic; H1299-p53A138V at 32C, ATP luminescence viability, 24 h; note: nearly all actives have a fitted effect of over 55% in size
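Viability by ATPlite luminescence after 24 h compound treatment (up to 46 uM) at the permissive 32C. Cells are H1299 carrying p53 A138V. Scale runs from DMSO basal to 100 uM tamoxifen as full kill; AC50 from Hill fits.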
p53ts 39C kill – qHTS Screen for Compounds that Selectively Target Cancer Cells with p53 Mutations: Cytotoxicity of p53ts Cells at the Nonpermissive Temperature; H1299-p53A138V viability at 39C, ATP luminescence, 24 h; AID 902, 2007; Potency, µM (series often up to 46.1 µM), usual class: cytotoxic; 130,000 tested, 1.5% active; note: nearly all actives have a fitted effect of over 55% in size
Imprint erasure – qHTS Assay for Compounds that Induce Erasure of Genomic Imprints | mouse ES Peg3-LacZ reporter, beta-gal luminescence, 40 h | Potency, µM (doses to about 60.7 µM), hits mostly activators | 110,000 tested, 0.02% active | AID 1948, 2009
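Imprint erasure is scored as LacZ activity from the silenced maternal Peg3 allele in feeder-free female ES cells cultured 40 h with LIF. Luminescence is normalized to in-plate negative controls and fitted to the Hill equation.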
Tau filament bind – qHTS Assay for Tau Filament Binding | Microtubule-associated protein tau (Homo sapiens), P10636 | recombinant tau filaments, thioflavin S fluorescence, 15 h; filaments grown with octadecylsulfate alongside compound | AID 596, 2007 | 71,000 tested, 2% active | Potency, µM (highest dose often 57.1 µM);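 note: actives lower thioflavin S fluorescence by blocking filaments or displacing dye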
Target sequence (P10636 whole entry, looked up): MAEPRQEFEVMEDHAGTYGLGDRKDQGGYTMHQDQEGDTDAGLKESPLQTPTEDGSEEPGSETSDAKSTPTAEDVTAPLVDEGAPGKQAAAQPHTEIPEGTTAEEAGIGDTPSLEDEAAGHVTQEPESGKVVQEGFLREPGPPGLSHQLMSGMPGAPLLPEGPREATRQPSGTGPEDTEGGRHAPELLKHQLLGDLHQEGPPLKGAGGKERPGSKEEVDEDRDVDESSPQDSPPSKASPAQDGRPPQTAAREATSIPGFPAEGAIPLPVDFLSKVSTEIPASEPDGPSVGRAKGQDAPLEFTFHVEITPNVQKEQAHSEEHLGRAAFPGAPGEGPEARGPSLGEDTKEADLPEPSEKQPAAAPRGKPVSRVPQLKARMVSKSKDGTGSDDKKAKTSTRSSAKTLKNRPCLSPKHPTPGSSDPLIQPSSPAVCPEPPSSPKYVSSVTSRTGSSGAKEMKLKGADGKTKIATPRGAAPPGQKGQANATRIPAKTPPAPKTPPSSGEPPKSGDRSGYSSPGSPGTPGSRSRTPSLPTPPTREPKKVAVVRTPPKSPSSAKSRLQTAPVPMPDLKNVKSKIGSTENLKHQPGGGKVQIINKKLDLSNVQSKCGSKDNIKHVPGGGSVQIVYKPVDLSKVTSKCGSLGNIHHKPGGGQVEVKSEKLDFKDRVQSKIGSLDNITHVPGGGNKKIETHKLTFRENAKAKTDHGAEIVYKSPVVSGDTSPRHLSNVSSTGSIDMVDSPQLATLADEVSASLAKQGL
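Recombinant tau protein (human, 1 uM final) plus 30 uM ODS in HEPES pH 7.4 with NaCl, DTT and thioflavine S. Compound present from the start; fluorescence at 510 nm after 15 h, 37 C.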
A number is an active result; – = inactive; ? = inconclusive; · = no result given; [ ] = dose if it differs, or a comment. Only some compounds are listed: those with a hit (about 3.4% of all), similar ones and a draw of the others. Calls come from the whole dose curve; as a rule, active = well fitted curve in the direction sought with a large enough effect; inconclusive = small, poorly fitted or top-dose-only effect, or another doubt; inactive = no such curve, though single readings can be large; an effect the other way counts as inactive or inconclusive.

SMILES | Luciferase inh | p53ts 32C kill | p53ts 39C kill | Imprint erasure | Tau filament bind
Brc1ccc(-c2nc3ccccc3s2)s1 | 16µM | ? | – | – | –
C=Cc1c(C)c2cc3[nH]c(cc4nc(cc5nc(cc1[nH]2)C(C)=C5CCC(=O)O)C(CCC(=O)O)=C4C)c(C)c3C=C | – | – | – | – | 5µM
COc1ccc(S(=O)(=O)NCc2nc(-c3ccccc3)no2)cc1 | · | – | – | –[10.9 µM] | ·
CCc1ccc(NC(=O)c2ccc(CNS(=O)(=O)c3ccc4c(c3)C(C)(C)C(=O)N4C)cc2)cc1 | · | – | – | –[10.9 µM] | ·
Nn1c(Nc2ccccc2)nc2sc3c(c2c1=O)CCC3 | 20µM | – | – | – | –
c1ccc2c(c1)OCC(c1nnc3sc(-c4cnccn4)nn13)O2 (configuration not stated) | – | – | – | – | 25.1µM
O=C(CCCc1ccccc1)c1ccc2c(c1)OCCO2 | · | 7.94µM | 11.2µM | · | ·
CCOC(=O)c1c(-c2ccccc2)csc1NC(=O)c1cc(-c2ccc(Br)cc2)on1 | · | – | – | –[10.9 µM] | ·
O=S(=O)(Cc1nc2ccccc2s1)c1ccccc1 | – | – | – | – | –
CCOc1ccc(N(CC)S(=O)(=O)N2CCCC(C(=O)Nc3cc(Cl)ccc3OC)C2)cc1 (configuration not stated) | · | – | – | –[10.9 µM] | ·
Clc1ccc(-n2ncc3c(NCC4CCCO4)ncnc32)cc1 (configuration not stated) | 5µM | ? | ? | – | –
CCOC(=O)c1nn(-c2cc(C(=O)OC)cc(C(=O)OC)c2)cc1O | – | – | – | – | –
CCOc1ccc2nc(N3CCCCCC3)sc2c1 | 12.6µM | ? | – | – | –
O=C(Nc1ccc2oc(-c3ccccc3F)nc2c1)c1ccc2c(c1)OCCO2 | – | 13µM | – | – | –
Cc1cc(C)c2c(=O)n(CC(=O)NCCCN3CCN(c4ccccc4F)CC3)sc2n1 | 13µM | – | – | – | ?
CCOc1ccc(S(=O)(=O)N2CCc3ccccc3C2)cc1 | – | – | – | – | –
COc1cccc(CNc2cc(C)nc3nc(-c4ccc(C)cc4)nn23)c1 | · | ? | 7.94µM | –[10.9 µM] | ·
CCOc1ccc(S(=O)(=O)Nc2cccc(-c3ccc(N4CCC(C)CC4)nn3)c2)cc1 | · | 10µM | 10µM | –[10.9 µM] | ·
Nc1ccccc1C(=O)Nc1cccc(C(=O)O)c1 | 25µM | – | – | – | –
COc1ccc(-n2c(=O)c(-c3ccc(F)cc3)nc3cncnc32)cc1 | –[11.4 µM] | – | – | – | –
CCCCCCNC(=O)C(C#N)c1nc2ccccc2nc1N1CCCC1 (configuration not stated) | – | – | – | – | –
Cn1c(=O)n(C)c2cc(NS(=O)(=O)c3ccc(C(C)(C)C)cc3)c(NCc3ccccc3)cc21 | · | – | ? | –[10.9 µM] | ·
CCN(C(=O)c1cc2cc3ccc(C)cc3nc2o1)c1ccc(OC)cc1 | – | – | – | – | –
Cn1c(/N=C/c2ccc3c(c2)OCO3)nc2ccccc21 | 2.51µM | – | – | – | –
CCc1nnc(NC(=O)c2nc(S(=O)(=O)Cc3ccc(C)cc3)ncc2Cl)s1 | · | 15.8µM | 6.31µM | –[10.9 µM] | ·
SMILES | Luciferase inh | p53ts 32C kill | p53ts 39C kill | Imprint erasure | Tau filament bind
CN(C)c1ccc(-c2ccc3ncnc(N(C)Cc4ccco4)c3c2)cc1 | –[2.29 µM] | – | – | – | 20µM
COc1ccc(C2c3c(ncn(Cc4ccco4)c3=N)Oc3ccc4ccccc4c32)cc1 (configuration not stated) | · | · | – | · | ·
CCO/C(C)=N/n1c2nc3ccccc3nc2c2c(=O)n(Cc3ccccc3Cl)c(C)nc21 | – | · | · | · | ·
O=C1CN(C(=O)COC(=O)CCC(=O)c2ccc3c(c2)OCCO3)c2ccccc2N1 | 20µM | – | – | – | –
Cc1nn(-c2ccc(C(=O)O)cc2)c(N)c1-c1ccccc1 | 13µM | 7.9µM | 10µM | – | –
COc1cccc(-c2cc(C(=O)N3CCN(c4ncccn4)CC3)c3ccccc3n2)c1 | 6.31µM | 12.6µM | ? | – | –
O=C(Cn1ncc2c3ccccc3n(Cc3ccc(F)cc3)c2c1=O)NC1CCCCCC1 | · | – | – | –[10.9 µM] | ·
Cc1ccc(S(=O)(=O)Nc2cc3c(cc2N2CCOCC2)n(C)c(=O)n3C)cc1 | · | – | – | –[10.9 µM] | ·
O=C(C[N+]12CN3CN(CN(C3)C1)C2)c1ccc(-c2ccccc2)cc1 | –[11.4 µM] | –[9.22 µM] | –[9.22 µM] | –[10.9 µM] | 3.16µM
COc1ccc(C(=O)N2CCC3(CCCN(C)C3)CC2)cc1 | –[11.4 µM] | – | – | · | –
CCn1nnc(NC(=O)c2ccc(C(C)(C)C)cc2)n1 | 13µM | 2.5µM | 5µM | · | –
CCc1ccccc1Nc1nn2c(=O)c3ccc(C(=O)Nc4ccc(OC)cc4)cc3nc2s1 | · | ? | – | –[10.9 µM] | ·
CN=c1scc(C)n1/N=C/c1ccc(O)cc1 | 13µM | 7.9µM | ? | – | ?
Cn1c(NCc2c[nH]c3ccccc23)nc2ccccc21 | 25.1µM | ? | – | – | –
Clc1ccc(C2=Nn3c(nnc3-c3n[nH]c4c3CCC4)SC2)cc1Cl | – | – | 12.6µM | – | –
O=C(CSc1nnc2ccccn12)c1ccc2c(c1)OCCO2 | 15.8µM | ? | – | – | –
COc1ccc(-c2cc(C(=O)NCc3ccc(F)cc3)c3c(-c4ccc(F)cc4)[nH]nc3n2)cc1OC | · | ? | 13µM | –[10.9 µM] | ·
Nc1ccc(O)cc1 | · | · | · | – | 15.8µM
Cn1cnc(S(=O)(=O)N2CCC(C(=O)Nc3ccc(OC(F)(F)F)cc3)CC2)c1 | · | – | – | –[10.9 µM] | ·
Cc1ccccc1Nc1c(-c2ccc(N3CCOCC3)cc2)nc2ccc(Br)cn12 | · | ? | ? | –[10.9 µM] | ·
CC(C)(C)C1CCc2c(sc(NC(=O)c3ccncc3)c2C(=O)Nc2ccccc2Cl)C1 (configuration not stated) | · | – | – | –[10.9 µM] | ·
COc1ccc(-c2cc(C(F)(F)F)nc(SCCC(=O)Nc3cc(C)ccc3O)n2)cc1 | · | – | 10µM | –[10.9 µM] | ·
Cc1ccc(OCc2nc3ccccc3n2CCOc2ccc(Cl)cc2)cc1 | · | – | – | –[10.9 µM] | ·
Cc1c(C)n(CC(O)CN2CCCCCC2)c2ccccc12 (configuration not stated) | – | – | – | – | 12.6µM
Cc1c2cccc(Sc3ccccc3)c2c2c3c(cccc13)[S+](c1ccccc1)C2 (configuration not stated) | –[11.4 µM] | –[9.22 µM] | –[9.22 µM] | –[10.9 µM] | –[11.4 µM]
SMILES | Luciferase inh | p53ts 32C kill | p53ts 39C kill | Imprint erasure | Tau filament bind
CCOC(=O)c1cnc(SCC(=O)c2ccc(C)cc2)nc1N | · | – | – | · | ·
Cc1cc(Cl)ccc1OCC(=O)N1CCC(c2nc3ccccc3s2)CC1 | · | ? | – | –[10.9 µM] | ·
COc1ccccc1CCNC(=O)Cc1c(C)c2cc3c(C(C)(C)C)coc3c(C)c2oc1=O | · | – | – | –[10.9 µM] | ·
CCc1ccc(-c2cn(-c3nc(C)cc(C)n3)c(=N)o2)cc1 | 15.8µM | – | – | – | –
CCCc1nc2ccccc2c(=O)n1/N=C/c1ccc(O)cc1O | – | – | – | – | –
O=C(NC1=NCCS1)C1COc2ccccc2O1 (configuration not stated) | 2µM | 12.6µM | 12.6µM | – | –

Screens from PubChem BioAssay.
